The values below come from ChEMBL document CHEMBL4513146, “CO-ADD screening of Karazin Kharkiv National University (Ukraine) compounds”.

Entries with a potency or affinity are not part of this list.

In this assay the test system is Candida albicans. The settings on record: Concentration 32 ug.mL-1; ASSAY_TEST Inhibition of Fungal Growth; detection method Absorption (OD530).
On to `COc1ccc(-c2cc3c4nnc(SCC(=O)Nc5cccc(C#N)c5)n4ccn3n2)cc1`, for which the Inhibition (commonly the percentage by which the read-out fell short of the control) was found to be 13.14%.
Consider `COc1ccccc1-n1ccn2c(SCC(=O)Nc3ccc(C)cc3Cl)nnc2c1=O`, for which the Inhibition is recorded as 3.4%.
`O=S(=O)(c1ccc2nncn2c1)N(Cc1cccc(F)c1)c1ccc(F)c(F)c1` came in with an Inhibition of 5.52%.
Then `Cc1ccc(NC(=O)CSc2nc3ccccc3n3c(C(C)C)nnc23)c(Cl)c1`, with 27.99%; and `Cc1nnc2c(=O)n(CC(=O)Nc3ccc(F)cc3)c3ccccc3n12`, with 0.41%.
`Cc1nnc2c(=O)n(CC(=O)Nc3ccccc3Br)c3ccccc3n12`: the Inhibition is given as 2.04%.
`Cc1nnc2ccc(S(=O)(=O)N(Cc3cccc(F)c3)c3ccc(F)cc3)cn12` showed an Inhibition of 1.87%.
`COc1ccc(-c2cc3c4nnc(SCC(=O)N(C)c5ccccc5)n4ccn3n2)cc1` returned an Inhibition of 32.67%.
Then `COc1cccc(Sc2nc3ccccc3n3c(=O)n(CC(=O)N4CCCc5ccccc54)nc23)c1`, with 0.71%.
Then `CCc1ccc(NC(=O)Cn2nc3c(Oc4cccc(OC)c4)nccn3c2=O)cc1`, with 2.5%; and `CCOc1ccc(-n2ccn3c(SCC(=O)c4ccc(F)cc4)nnc3c2=O)cc1`, with 2.02%.
Then `CCc1nnc2c(=O)n(CC(=O)Nc3ccc4c(c3)OCCO4)c3ccccc3n12`, with 13.49%; and `CCCCOc1ccc(-c2cc3c4nnc(SCC(=O)N(CC)c5ccccc5)n4ccn3n2)cc1`, with 5.05%; and `O=S(=O)(c1ccc2nncn2c1)N(Cc1cc(F)cc(F)c1)c1ccc(F)c(F)c1`, with 1.89%.
Consider `O=C(Cn1nc2ccc(-c3ccc(Cl)cc3)nn2c1=O)N1CCN(c2ccc(F)cc2)CC1`, for which the Inhibition is listed as 2.31%.
